Bioassay records: PubChem BioAssay, National Center for Advancing Translational Sciences (NCATS)
LASV entry inh = Lassa virus entry inhibition; Lassa virus pseudotype entry inhibition, cell reporter; Potency, µM (series often up to 37.9 µM), usual class: inhibitors; actives 1.2% (n = 300,000); AID 540256; calls by dose curve; tested in HEK293 cells; also: nearly all actives have a fitted effect of over 50% in size
CHX counter = affects cycloheximide protein synthesis inhibition readout, counter-screen; cell reporter, cycloheximide protein synthesis inhibition counterscreen; max response, %; actives 12% (n = 300,000); AID 2314; in the data active = max response mostly above about 13%, no sharp cut-off; inactive = mostly below about 14%; also: read at 38.3 µM for the half of the compounds with a filed dose
Shiga toxin inh = Shiga toxin inhibition. Vero cells, Shiga toxin protein synthesis inhibition reporter. inhibition, % at 38.7 µM. actives 9.2% (n = 290,000); in the data active = inhibition mostly above about 28%, no sharp cut-off; inactive = mostly below about 43%
Vaccinia Venus = vaccinia inhibition (Venus reporter); Potency, µM (highest dose often 36.5 µM), most hits filed as inhibitors; actives 0.46% (n = 330,000); Vaccinia virus Venus reporter expression, fluorescence; calls by dose curve; tested in A549 cells; also: nearly all actives have a fitted effect of over 30% in size
Vaccinia mCherry = inhibitors of vaccinia virus infection (mCherry reporter signal); Potency, µM (top dose mostly 36.5 µM), usual class: inhibitors; Vaccinia virus mCherry reporter infection, fluorescence; actives 0.63% (n = 310,000); calls by dose curve; tested in A549 cells; also: nearly all actives have a fitted effect of over 35% in size
Marburg entry inh = Marburg virus entry inhibition; Marburg virus pseudotyped entry inhibition, cell reporter; Potency, µM (top dose mostly 37.8 µM), actives largely listed as inhibitors; actives 1.8% (n = 300,000); calls by dose curve; tested in HEK293 cells
Hits are given with their value; n = inactive; u = inconclusive; x = not tested or not shown; + = active, no number; ! = not active in a repeat. Many of the other results were omitted from the sample, so hits are more common in it than they were.

SMILES	LASV entry inh	CHX counter	Shiga toxin inh	Vaccinia Venus	Vaccinia mCherry	Marburg entry inh
CCOc1ccc(CCNC(=O)CCSCc2cccc(Cl)c2)cc1OCC	n	x	x	n	n	x
CCC(C)NC(=O)CSc1ccc(Cl)cc1 (configuration not stated)	n	18	+	n	n	n
O=C(/C=C/Nc1ccc(Br)cc1F)c1ccco1	2.2µM	n	n	n	n	1.4µM
C/C(=N\Nc1nc(N2CCOCC2)nc(N2CCOCC2)n1)c1cccs1	n	n	n	n	n	n
Nc1ccc2c(c1)Cc1ccccc1-2	u	34	64	n	n	n
COc1ccc(/C=C/C(=O)c2c(O)c(OC)c3occc3c2OC)cc1	n	14.7	n	x	x	u
CCOc1ccccc1NC(=O)CN1Cc2ccccc2C1=O	n	x	x	n	n	x
COc1ccc(-n2cc3ccc([N+](=O)[O-])cc3n2)cc1	u	37	115	n	u	u
O=C(OCCCOc1ccc(F)cc1)c1ccc(O)cc1O	n	21	n	n	n	n
COc1ccc(-c2cnnc(N/N=C/c3ccc(O)c(OC)c3)n2)cc1	5.8µM	20	n	u	n	u
CCOC(=O)c1ccc(NC(=S)N2CCN(CCO)CC2)cc1	n	n	n	n	n	u
CC(C)NCC(O)COc1cccc2ccccc12 (configuration not stated)	n	n	n	n	n	0.79µM!
c1ccc(NN=C(c2ccccc2)c2cccs2)cc1	x	x	x	n	n	x
COc1ccccc1/C=N/NC(=O)c1cccc(OC(F)(F)C(F)F)c1	n	n	n	n	n	n
C=CCc1c(C)nc2ccc(C(=O)OCC)cc2c1Cl	u	n	41	n	n	u
COC(=O)C1=C(C)N(Cc2ccco2)C(=O)NC1c1ccco1 (configuration not stated)	x	x	x	x	x	n
O=C(Nc1nc(-c2cccs2)cs1)c1ccc(Cl)s1	x	42	39	n	n	x
CC(=O)Nc1ccc2c(COC(=O)CC3Sc4ccccc4NC3=O)cc(=O)oc2c1 (configuration not stated)	n	n	n	n	n	n
O=C(NC1CCCC1)C(c1ccncc1)N(Cc1ccco1)C(=O)c1ccc(-c2ccccc2)[nH]1 (configuration not stated)	x	n	n	n	u	10µM
O=C(CSc1ccc(F)cc1)NC1CCCCC1	x	35.6	70.6	x	x	x
Nc1ccc(Br)c2cccnc12	n	n	n	n	n	u
O=C(CSc1cccc[n+]1[O-])c1cc2ccccc2o1	u	131	140	n	x	n
O=C(NC1CCCC1)c1ccc2c(=O)n(Cc3ccccc3)c(SCc3ccccc3)nc2c1	n	x	x	n	n	x
CNS(=O)(=O)c1cccc(C(=O)Nc2cccnc2)c1	n	n	n	n	x	n
CCOC(=O)c1ccccc1NC(=O)c1cccs1	n	n	n	x	x	n
SMILES	LASV entry inh	CHX counter	Shiga toxin inh	Vaccinia Venus	Vaccinia mCherry	Marburg entry inh
N/C(=N\OC(=O)Cc1ccccc1)c1ccc(Br)cc1	n	53.2	104.0	n	n	u
O=C(COc1ccc(Cl)cc1)Nc1ccc(NC(=O)c2ccco2)cc1	x	n	n	n	n	n
CCOC(=O)C(C(C)=O)c1c(Br)c(O)c(O)c2c(C(=O)c3ccc(C)cc3)coc12 (configuration not stated)	n	19	n	13µM	13µM	2.3µM!
CCCn1c(C)cc(C(=O)COc2ccc(-c3nnco3)cc2)c1C	n	42.2	67.0	n	n	u
c1ccc(CCNc2ncnc3nc[nH]c23)cc1	n	38	45	n	n	u
CCCCC(=O)OC1=C(C(C)=O)N(Cc2ccccc2)S(=O)(=O)c2ccccc21	n	x	x	n	n	n
COC(=O)c1ccc([C@H]2/C(=C(\O)c3ccc(OC)cc3)C(=O)C(=O)N2Cc2ccco2)cc1	x	x	x	x	x	n
COCC1CCN(C(=O)c2cc(COc3ccc(OC)cc3Cl)on2)C1 (configuration not stated)	x	x	x	n	n	x
CCCCCC(=O)N/N=C(\C)c1ccc(N2CCCCC2)cc1	n	47.7	57.7	n	n	u
COCC1CCCN(Cc2ccc3c(c2)CN(C(=O)c2cnn(C(C)C)c2)CCO3)C1 (configuration not stated)	x	x	x	n	n	x
O=C(O)c1ccc(NC(=S)NC(=O)c2ccc3ccccc3c2)cc1	n	n	n	n	n	n
Clc1ccc(CSc2ncccn2)cc1	n	32	43	n	n	u
C=CCNC(=O)c1ccc2nc(-c3ccccc3)c(-c3ccccc3)nc2c1	u	n	n	n	n	n
COc1ccc(CCNC(=O)C2CCCN(S(=O)(=O)c3ccc4c(c3)oc(=O)n4C)C2)cc1OC (configuration not stated)	n	x	x	n	n	n
